Results: the supplement of paper PMC11732987, “Enantioselective OTUD7B fragment discovery through chemoproteomics screening and high-throughput optimisation” (Communications Chemistry, 2025)

Tests used:
Assay in all cases: log2 ratio of Biotin-Ahx-Ub-VS probe labelling (fragment/DMSO); higher = less target engagement (more negative = stronger competition), active = hit call of the paper (q ≤ 0.05, log2 ratio ≤ -1)
Details in all cases: compound concentration: 200 uM; treatment time: 3 h
USP19 = target: T1, USP19 (UniProt O94966)
T1 sequence (whole entry): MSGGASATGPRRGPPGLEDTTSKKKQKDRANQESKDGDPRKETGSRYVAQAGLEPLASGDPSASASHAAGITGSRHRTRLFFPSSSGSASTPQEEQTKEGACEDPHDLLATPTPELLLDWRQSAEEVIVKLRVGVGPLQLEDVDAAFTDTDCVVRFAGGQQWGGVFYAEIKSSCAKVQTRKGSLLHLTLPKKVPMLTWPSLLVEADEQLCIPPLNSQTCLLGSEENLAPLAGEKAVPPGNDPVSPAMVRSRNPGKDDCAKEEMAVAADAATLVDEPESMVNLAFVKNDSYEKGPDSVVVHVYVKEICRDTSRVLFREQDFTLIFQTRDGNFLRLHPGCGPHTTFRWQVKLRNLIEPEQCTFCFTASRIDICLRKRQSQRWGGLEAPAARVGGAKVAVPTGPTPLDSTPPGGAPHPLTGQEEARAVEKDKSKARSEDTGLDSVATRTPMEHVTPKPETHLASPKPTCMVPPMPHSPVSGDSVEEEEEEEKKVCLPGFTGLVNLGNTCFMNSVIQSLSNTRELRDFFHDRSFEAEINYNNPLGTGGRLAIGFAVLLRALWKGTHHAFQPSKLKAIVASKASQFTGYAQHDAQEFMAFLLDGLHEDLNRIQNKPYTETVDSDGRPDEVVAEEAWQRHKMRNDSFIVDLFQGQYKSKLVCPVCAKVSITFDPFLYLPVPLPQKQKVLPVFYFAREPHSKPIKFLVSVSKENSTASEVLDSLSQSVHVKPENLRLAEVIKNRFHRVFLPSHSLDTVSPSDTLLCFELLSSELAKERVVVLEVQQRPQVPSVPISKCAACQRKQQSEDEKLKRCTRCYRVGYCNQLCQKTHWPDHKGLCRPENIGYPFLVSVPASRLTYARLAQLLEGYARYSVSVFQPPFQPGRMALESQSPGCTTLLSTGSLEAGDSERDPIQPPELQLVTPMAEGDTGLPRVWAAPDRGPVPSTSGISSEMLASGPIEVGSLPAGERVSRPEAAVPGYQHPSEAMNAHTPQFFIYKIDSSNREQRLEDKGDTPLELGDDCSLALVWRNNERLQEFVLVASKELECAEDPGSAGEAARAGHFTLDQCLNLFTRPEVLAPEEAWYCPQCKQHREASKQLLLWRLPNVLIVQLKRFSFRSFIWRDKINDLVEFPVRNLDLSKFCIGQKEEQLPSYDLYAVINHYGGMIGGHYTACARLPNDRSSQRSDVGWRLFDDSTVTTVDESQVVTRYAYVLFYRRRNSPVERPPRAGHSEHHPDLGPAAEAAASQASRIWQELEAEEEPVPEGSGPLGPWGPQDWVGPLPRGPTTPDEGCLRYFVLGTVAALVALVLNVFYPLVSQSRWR
In short: (§1)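 Global-median-normalised Spectronaut label-free quantities were compared by unpaired t-test, and values are average log2 ratios of fragment over vehicle. Only proteins with ≥2 unique peptides were used. HEK293T lysate (495 µg per sample) was treated in triplicate with fragment at 200 µM or vehicle for 3 h and then with Biotin-Ahx-Ub-VS at 0.5 µM final for 1 h. Labelled DUBs were then NeutrAvidin-enriched, digested with LysC and trypsin, and run by diaPASEF LC-MS/MS.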

USP22 = target: T2, USP22 (UniProt Q9UPT9)
T2 sequence (whole entry): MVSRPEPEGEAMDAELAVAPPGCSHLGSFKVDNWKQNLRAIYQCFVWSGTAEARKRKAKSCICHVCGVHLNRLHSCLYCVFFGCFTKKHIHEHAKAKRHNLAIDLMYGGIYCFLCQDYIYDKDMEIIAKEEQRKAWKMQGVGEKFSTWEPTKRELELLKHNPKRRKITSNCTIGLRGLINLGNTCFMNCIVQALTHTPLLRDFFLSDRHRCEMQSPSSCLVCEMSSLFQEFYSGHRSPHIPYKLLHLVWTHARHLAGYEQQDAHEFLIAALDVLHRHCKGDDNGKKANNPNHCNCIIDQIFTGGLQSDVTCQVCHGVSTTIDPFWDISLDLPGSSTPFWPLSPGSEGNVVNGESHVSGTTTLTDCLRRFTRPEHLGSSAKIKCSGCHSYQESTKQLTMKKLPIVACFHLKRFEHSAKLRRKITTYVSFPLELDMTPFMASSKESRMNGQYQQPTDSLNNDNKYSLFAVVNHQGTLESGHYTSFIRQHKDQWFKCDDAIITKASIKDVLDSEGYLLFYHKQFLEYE
In short: as §1

USP24 = USP24 (UniProt Q9UPU5)
In short: as §1

USP25 = target: T3, USP25 (UniProt Q9UHP3)
T3 sequence (whole entry): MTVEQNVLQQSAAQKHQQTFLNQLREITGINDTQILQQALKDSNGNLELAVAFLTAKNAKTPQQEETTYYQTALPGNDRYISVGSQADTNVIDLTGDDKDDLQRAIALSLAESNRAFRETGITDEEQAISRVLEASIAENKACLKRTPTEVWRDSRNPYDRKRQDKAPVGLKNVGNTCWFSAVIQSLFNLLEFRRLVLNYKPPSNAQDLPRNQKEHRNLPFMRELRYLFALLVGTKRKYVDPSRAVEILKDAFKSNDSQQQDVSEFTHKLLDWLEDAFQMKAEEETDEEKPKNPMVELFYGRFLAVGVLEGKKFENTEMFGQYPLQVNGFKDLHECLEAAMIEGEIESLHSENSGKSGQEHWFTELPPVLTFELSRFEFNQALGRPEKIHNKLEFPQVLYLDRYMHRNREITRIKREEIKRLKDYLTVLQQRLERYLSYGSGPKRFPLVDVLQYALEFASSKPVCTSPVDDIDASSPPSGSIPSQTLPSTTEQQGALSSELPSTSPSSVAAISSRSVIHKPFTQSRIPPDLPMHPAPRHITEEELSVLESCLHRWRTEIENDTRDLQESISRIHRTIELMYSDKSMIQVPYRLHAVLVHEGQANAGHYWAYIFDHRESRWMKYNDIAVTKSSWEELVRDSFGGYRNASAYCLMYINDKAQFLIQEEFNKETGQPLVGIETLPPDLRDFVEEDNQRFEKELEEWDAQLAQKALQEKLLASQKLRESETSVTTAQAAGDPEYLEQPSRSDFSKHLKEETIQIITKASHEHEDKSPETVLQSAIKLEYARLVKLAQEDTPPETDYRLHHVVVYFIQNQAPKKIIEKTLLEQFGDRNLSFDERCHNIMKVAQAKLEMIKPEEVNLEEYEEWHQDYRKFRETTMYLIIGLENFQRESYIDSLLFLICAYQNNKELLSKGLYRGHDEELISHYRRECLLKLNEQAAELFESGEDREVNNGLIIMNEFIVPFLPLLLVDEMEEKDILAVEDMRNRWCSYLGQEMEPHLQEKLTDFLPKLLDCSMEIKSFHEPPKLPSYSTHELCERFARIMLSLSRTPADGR
In short: as §1

USP28 = target: T4, USP28 (UniProt Q96RU2)
T4 sequence (whole entry): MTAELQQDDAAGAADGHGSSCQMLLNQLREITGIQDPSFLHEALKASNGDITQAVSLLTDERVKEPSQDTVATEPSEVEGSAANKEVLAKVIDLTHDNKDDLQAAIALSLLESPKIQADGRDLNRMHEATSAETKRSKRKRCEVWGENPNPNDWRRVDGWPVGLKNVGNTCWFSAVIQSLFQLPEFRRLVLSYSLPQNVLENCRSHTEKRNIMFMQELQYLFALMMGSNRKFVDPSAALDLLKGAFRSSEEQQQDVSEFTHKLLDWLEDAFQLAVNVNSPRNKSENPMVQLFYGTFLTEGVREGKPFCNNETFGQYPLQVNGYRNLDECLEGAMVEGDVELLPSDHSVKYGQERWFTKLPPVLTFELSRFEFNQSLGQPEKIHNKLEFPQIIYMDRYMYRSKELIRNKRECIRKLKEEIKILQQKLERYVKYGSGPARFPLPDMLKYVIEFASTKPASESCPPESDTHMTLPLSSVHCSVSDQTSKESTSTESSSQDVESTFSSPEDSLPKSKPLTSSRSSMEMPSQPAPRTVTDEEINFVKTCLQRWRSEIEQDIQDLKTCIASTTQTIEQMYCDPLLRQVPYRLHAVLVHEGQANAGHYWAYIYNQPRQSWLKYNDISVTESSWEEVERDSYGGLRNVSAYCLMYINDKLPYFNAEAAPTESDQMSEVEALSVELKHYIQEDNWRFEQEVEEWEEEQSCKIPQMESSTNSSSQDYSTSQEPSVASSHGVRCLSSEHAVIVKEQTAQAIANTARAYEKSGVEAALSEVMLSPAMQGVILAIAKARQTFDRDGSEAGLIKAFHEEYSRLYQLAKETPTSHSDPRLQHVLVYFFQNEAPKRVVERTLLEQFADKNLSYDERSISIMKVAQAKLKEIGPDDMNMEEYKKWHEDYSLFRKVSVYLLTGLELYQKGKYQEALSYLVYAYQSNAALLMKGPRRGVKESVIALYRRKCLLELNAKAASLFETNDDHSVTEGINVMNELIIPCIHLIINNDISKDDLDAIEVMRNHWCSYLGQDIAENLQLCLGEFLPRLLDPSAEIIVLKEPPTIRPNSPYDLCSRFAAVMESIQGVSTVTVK
In short: as §1

Measured: log2 ratio of Biotin-Ahx-Ub-VS probe labelling

USP24, sequence (Q9UPU5 whole entry): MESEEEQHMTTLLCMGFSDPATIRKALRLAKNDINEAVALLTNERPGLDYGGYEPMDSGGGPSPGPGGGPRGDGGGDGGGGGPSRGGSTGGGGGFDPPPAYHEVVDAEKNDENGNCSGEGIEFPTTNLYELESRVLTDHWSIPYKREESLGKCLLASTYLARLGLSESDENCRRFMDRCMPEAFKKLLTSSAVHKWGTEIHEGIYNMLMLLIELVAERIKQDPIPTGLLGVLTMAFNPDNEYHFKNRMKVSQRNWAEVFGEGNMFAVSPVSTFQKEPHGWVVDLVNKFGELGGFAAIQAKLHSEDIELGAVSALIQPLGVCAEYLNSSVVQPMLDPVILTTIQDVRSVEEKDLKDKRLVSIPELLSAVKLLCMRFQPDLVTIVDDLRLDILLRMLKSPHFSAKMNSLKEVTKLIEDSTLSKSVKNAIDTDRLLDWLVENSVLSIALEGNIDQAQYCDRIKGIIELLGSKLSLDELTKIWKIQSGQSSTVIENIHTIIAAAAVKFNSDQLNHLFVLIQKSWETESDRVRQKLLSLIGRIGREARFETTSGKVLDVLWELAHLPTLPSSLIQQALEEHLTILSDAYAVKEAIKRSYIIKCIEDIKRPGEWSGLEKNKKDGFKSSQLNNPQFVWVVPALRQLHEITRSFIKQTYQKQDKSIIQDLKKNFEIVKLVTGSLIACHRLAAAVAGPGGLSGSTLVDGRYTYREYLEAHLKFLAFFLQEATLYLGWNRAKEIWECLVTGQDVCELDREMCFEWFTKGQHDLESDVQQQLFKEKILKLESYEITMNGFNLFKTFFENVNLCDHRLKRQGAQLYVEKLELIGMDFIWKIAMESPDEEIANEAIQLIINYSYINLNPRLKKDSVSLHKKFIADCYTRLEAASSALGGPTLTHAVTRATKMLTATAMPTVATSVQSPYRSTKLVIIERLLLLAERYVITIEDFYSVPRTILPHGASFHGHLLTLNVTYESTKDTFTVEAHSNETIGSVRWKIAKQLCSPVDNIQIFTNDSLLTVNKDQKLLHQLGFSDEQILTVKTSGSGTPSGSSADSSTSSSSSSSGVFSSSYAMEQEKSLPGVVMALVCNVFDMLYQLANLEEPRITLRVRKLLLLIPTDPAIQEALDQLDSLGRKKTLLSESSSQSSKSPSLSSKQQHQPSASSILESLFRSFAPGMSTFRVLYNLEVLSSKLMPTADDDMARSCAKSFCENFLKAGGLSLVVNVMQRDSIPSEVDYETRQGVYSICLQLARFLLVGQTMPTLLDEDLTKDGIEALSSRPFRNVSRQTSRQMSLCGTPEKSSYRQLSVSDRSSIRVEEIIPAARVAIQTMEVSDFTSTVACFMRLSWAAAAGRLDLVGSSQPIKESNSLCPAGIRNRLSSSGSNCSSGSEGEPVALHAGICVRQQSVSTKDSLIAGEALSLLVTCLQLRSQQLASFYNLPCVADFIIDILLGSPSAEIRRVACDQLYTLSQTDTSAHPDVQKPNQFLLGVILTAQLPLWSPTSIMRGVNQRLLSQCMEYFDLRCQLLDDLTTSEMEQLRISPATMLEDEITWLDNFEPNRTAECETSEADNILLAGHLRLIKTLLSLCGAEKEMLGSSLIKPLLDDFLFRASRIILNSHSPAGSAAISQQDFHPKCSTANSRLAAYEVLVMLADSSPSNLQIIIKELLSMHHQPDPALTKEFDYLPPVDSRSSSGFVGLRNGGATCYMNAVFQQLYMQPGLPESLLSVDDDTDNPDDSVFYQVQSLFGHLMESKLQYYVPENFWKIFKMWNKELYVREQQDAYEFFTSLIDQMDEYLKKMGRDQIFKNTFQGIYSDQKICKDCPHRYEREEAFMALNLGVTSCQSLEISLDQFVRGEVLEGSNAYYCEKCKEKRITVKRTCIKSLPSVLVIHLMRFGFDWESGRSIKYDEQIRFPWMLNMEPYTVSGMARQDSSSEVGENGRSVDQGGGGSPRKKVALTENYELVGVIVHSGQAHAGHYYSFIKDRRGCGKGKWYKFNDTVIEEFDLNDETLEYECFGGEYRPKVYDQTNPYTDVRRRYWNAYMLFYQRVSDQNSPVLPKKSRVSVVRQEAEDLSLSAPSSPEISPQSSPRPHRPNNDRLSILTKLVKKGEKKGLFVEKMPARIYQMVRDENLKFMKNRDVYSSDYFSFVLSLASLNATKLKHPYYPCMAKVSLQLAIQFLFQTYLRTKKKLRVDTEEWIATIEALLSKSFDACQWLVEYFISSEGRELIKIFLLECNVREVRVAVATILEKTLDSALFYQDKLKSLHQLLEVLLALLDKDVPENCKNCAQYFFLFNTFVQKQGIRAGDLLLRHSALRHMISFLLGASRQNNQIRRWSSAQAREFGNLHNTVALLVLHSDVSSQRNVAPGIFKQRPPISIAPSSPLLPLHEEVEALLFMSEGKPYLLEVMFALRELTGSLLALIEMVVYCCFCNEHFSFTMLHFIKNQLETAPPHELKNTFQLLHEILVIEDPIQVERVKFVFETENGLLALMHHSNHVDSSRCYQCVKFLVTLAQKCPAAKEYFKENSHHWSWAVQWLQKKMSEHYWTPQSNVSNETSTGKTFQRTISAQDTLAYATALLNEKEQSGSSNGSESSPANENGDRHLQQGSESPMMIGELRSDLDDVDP

O=C(CCl)NC(Cn1ccccc1=O)c1ccccc1 (stereo not given)
inactive: USP19 -0.14 | USP22 0.298 | USP24 -0.0705 | USP25 -0.417 | USP28 -0.211
